From PubChem BioAssay (NCI) come the findings set out here.

Compounds without any hit were thinned out: in the full panel of roughly 83,000, 20% have a hit.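 Note: values are percent growth. 100 is the growth of untreated cells, values between 100 and 0 indicate rising inhibition; between -100 and 0 indicates cell death.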 Values without a mark were called inactive. Activity calls are given as the source filed them. How the source made its calls: active means growth percent below 10; inactive means the rest.

Among the test systems are DU-145 prostate; K-562 leukemia; MALME-3M melanoma; MDA-MB-231 breast; RXF 393 renal; SF-268 CNS; SF-295 CNS; SF-539 CNS; UACC-257 melanoma; M14 melanoma.
Test in all cases: NCI-60 one-dose screen, 48 h (100 = growth as untreated, 0 = no growth, -100 = all killed)
Holding throughout (settings): 10 µM unless noted

Regarding `COc1cc2ncnc(-n3ncc4cc(NC(=O)Nc5ccccc5)ccc43)c2cc1OC`, the growth in the test on DU-145 prostate is 10.5%; with K-562 leukemia it was 39.1%; with MALME-3M melanoma, -13.8% (active); with MDA-MB-231 breast it was -8.14% (active); in the test with RXF 393 renal, -84.3% (active); in the test with SF-268 CNS, 21.7%. Further, the growth with SF-295 CNS was 26.9%; in the test on SF-539 CNS it was 0.968% (active); with UACC-257 melanoma it was 28.7%; with M14 melanoma, 6.8% (active).
As for `CCC(CCCN1C(=O)c2ccccc2C1=O)Nc1cc(OC)cc2cccnc12` (centres undefined), the growth in the test with DU-145 prostate is 102%; in the test with K-562 leukemia, 77.2%; in the test with MALME-3M melanoma it was 142%; in the test on MDA-MB-231 breast, 93.2%; in the test with RXF 393 renal it was -5.08% (active); with SF-268 CNS, 119%. Also, the growth was 111% in the test with SF-295 CNS, 93.4% in the test on SF-539 CNS and 100% in the test on UACC-257 melanoma.
In the case of `C=CCSc1nnc(COc2ccc3c(C)c(Cc4ccccc4)c(=O)oc3c2C)o1`, the growth is 106% in the test on DU-145 prostate; 96.2% with K-562 leukemia; 108% in the test with MALME-3M melanoma; 104% in the test on MDA-MB-231 breast; 114% in the test with RXF 393 renal; 101% with SF-268 CNS. For the same molecule, the growth in the test on SF-295 CNS was 99.9%; in the test with SF-539 CNS, 101%; in the test with UACC-257 melanoma, 102%; in the test on M14 melanoma, 102%.
Regarding `COc1cc(CCNc2cnc3cc(N)cc(N)c3n2)cc(OC)c1`, the growth with DU-145 prostate is 118%; in the test on K-562 leukemia, 35.3%; in the test with MALME-3M melanoma, 146%; in the test on MDA-MB-231 breast, 96.7%; with RXF 393 renal it was 114%; in the test on SF-268 CNS, 109%. For the same molecule, the growth in the test with SF-295 CNS was 116%; in the test with SF-539 CNS, 123%; with UACC-257 melanoma, 111%.
Take `CCCC(CCC)Oc1ccc(CCCC2=C(O)c3ccccc3C(=O)C2=O)cc1`: the growth was 33.4% in the test on DU-145 prostate; 23% with K-562 leukemia; 57% with MALME-3M melanoma; 54.6% with MDA-MB-231 breast; 58.7% in the test with RXF 393 renal; 45.3% in the test with SF-268 CNS. Further, the growth with SF-295 CNS was 28.2%; with SF-539 CNS it was 23.1%; in the test on UACC-257 melanoma, 40.5%.
With `CCCCCCNC(=O)Oc1ccc(/C(=C(/C)Cc2ccc(OC)cc2)c2ccc(OCCN3CCCCC3)cc2)cc1`, the growth in the test with DU-145 prostate is 98.9%; in the test on K-562 leukemia, 36.8%; in the test on MALME-3M melanoma, 101%; in the test on MDA-MB-231 breast it was 84.5%; in the test with RXF 393 renal, 84.4%; in the test with SF-268 CNS, 81.9%. Further, the growth is 105% with SF-295 CNS, 91.8% in the test with SF-539 CNS and 88.9% in the test with UACC-257 melanoma.
`CC(C)(C)C(=O)CCCCCCCC/C=C/CCCC(O)c1ccco1` (centres undefined): the growth with DU-145 prostate was 102%; in the test with K-562 leukemia, 82.4%; with MALME-3M melanoma, 109%; in the test on MDA-MB-231 breast, 102%; with RXF 393 renal, 99.7%; in the test with SF-268 CNS, 106%. Also, the growth was 105% in the test with SF-295 CNS, 97.3% in the test with SF-539 CNS and 105% in the test with UACC-257 melanoma.
Consider `COc1cccc(CNC(=O)c2cccc(C3CC(=O)c4c(cc(OC)c(OC)c4OC)O3)c2)c1` (centres undefined), for which the growth was 101% in the test with DU-145 prostate; 10.7% in the test on K-562 leukemia; 71.3% in the test on MALME-3M melanoma; 76.8% in the test on MDA-MB-231 breast; 84.3% with RXF 393 renal; 78.7% in the test on SF-268 CNS. Also, the growth is 84.1% in the test with SF-295 CNS, 35.4% with SF-539 CNS and 67.8% in the test on UACC-257 melanoma.
For the molecule `Cc1nc(N)sc1C(=O)NCCO`, the growth in the test with DU-145 prostate was 105%; in the test with K-562 leukemia it was 145%; with MALME-3M melanoma, -3.05% (active); in the test with MDA-MB-231 breast it was 101%; in the test with RXF 393 renal, 106%; in the test on SF-268 CNS, 98.6%. For the same molecule, the growth was 108% in the test on SF-295 CNS, 105% in the test with SF-539 CNS, 110% with UACC-257 melanoma and 112% in the test with M14 melanoma.
With `COc1cc(OC)cc(-c2ccc(-c3ccc(C(=N)N)cc3)s2)c1`, the growth is -90.6% (active) in the test on DU-145 prostate; -39.8% (active) in the test on K-562 leukemia; -80.7% (active) with MALME-3M melanoma; -77% (active) with MDA-MB-231 breast; -94.3% (active) in the test on RXF 393 renal; -72.2% (active) with SF-268 CNS. Moreover, the growth in the test on SF-295 CNS was -88.4% (active); in the test with SF-539 CNS, -88.7% (active); in the test with UACC-257 melanoma, -58% (active).
Consider `CCCOC(=O)c1c(C)n(C)c2scc[n+]12`, for which the growth in the test on DU-145 prostate was 77.8%; in the test with K-562 leukemia, 65%; in the test on MALME-3M melanoma, 92.5%; in the test on MDA-MB-231 breast, 80.1%; with RXF 393 renal, 67.8%; with SF-268 CNS it was 89.3%. Further, the growth with SF-295 CNS is 54.1%; in the test on SF-539 CNS it was 81.1%; with UACC-257 melanoma, 78.8%.
On to `CC(=O)Nc1nc(C)c(C(=O)NNS(=O)(=O)c2ccccc2)s1`, for which the growth is 135% in the test with DU-145 prostate; 149% in the test on K-562 leukemia; 96.5% in the test on MALME-3M melanoma; 107% with MDA-MB-231 breast; 110% with RXF 393 renal; 117% with SF-268 CNS. Moreover, the growth was 132% in the test with SF-295 CNS, 101% with SF-539 CNS, 103% in the test with UACC-257 melanoma and 97.6% with M14 melanoma.
Take `COC1=CC(c2ccc[nH]2)=N/C1=C\c1[nH]c(C)c(C(=O)CCCCC(=O)NC(C)(C)C)c1C`: the growth with DU-145 prostate is 51.5%; in the test with K-562 leukemia it was 53.5%; with MALME-3M melanoma, 48.7%; in the test with MDA-MB-231 breast it was -19.2% (active); in the test with RXF 393 renal, -47.1% (active); in the test with SF-268 CNS it was 60.2%. In addition, the growth in the test on SF-295 CNS was 24%; with SF-539 CNS, 63.1%; with UACC-257 melanoma, 75.7%.
`COC(=O)/C=C1/CCCCC1(C)C(=O)OC` (centres undefined): the growth is 112% with DU-145 prostate; 103% in the test with K-562 leukemia; 109% in the test on MALME-3M melanoma; 110% in the test on MDA-MB-231 breast; 106% in the test on RXF 393 renal; 110% with SF-268 CNS. Besides, the growth was 120% in the test with SF-295 CNS, 119% in the test on SF-539 CNS and 98.4% in the test on UACC-257 melanoma.
As for `COC(=O)/C(Br)=C/c1c[nH]c2ccc(Br)cc12`, the growth with DU-145 prostate is 104%; in the test with K-562 leukemia, 74.7%; in the test with MALME-3M melanoma, 95.2%; in the test with MDA-MB-231 breast, 80.9%; in the test on RXF 393 renal, 32.6%; in the test with SF-268 CNS, 97.7%. The results for the growth in the test on SF-295 CNS, in the test with SF-539 CNS and in the test with UACC-257 melanoma were 64%, 95% and 88%, respectively.
